MenB inh: blocks the Mycobacterium tuberculosis MenB enzyme | MenB enzyme assay, absorbance read-out | inhibition, % (no concentration beside the values) | 0.43% of 100,000 active | AID 540299; in the data active = inhibition above about 21%, passing the limit was not always enough
AID504770: growth inhibitors of E. coli YBA685 in a screen for V. cholerae RctB (chromosome II replication) inhibitors | E. coli YBA685 rctB-dependent plasmid, OD600 growth, 3 h; stronger effect = lower value | z-score (concentration not given with the values) | 0.27% of 130,000 active | AID 504770; in the data active = z-score below about -2, passing the limit was not always enough
Polio RdRp inh: poliovirus RNA polymerase inhibition; poliovirus polymerase elongation, fluorescence polarization; stronger effect = lower value; % elongation, % (compound at 16.7 µg/mL); 0.66% of 150,000 active; AID 588519; in the data active = % elongation below about 90%
MbtI inh: inhibitors of Mycobacterium tuberculosis siderophore enzyme MbtI; purified MbtI enzyme, fluorescence intensity read-out; inhibition, % (test concentration not listed); 0.89% of 100,000 active; P9WFX0; in the data active = inhibition mostly above about 56%, no sharp cut-off; inactive = mostly below about 77%
Target sequence (P9WFX0 whole entry, looked up): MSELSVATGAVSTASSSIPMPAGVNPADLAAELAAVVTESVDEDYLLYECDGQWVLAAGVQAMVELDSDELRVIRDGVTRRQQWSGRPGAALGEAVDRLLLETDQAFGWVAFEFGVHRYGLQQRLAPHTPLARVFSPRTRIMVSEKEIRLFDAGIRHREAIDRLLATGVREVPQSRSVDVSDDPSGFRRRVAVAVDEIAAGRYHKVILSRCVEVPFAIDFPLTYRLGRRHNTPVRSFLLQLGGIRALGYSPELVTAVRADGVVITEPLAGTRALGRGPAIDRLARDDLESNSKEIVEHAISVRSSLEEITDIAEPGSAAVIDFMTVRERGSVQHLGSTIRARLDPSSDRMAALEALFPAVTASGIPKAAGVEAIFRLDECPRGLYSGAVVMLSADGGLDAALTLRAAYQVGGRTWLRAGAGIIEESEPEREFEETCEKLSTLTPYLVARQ
Numbers stand for hits; – = inactive; · = no result shown; ! = a repeat was not active. Only some compounds are listed: those with a hit (about 1.5% of all), similar ones and a draw of the others.

SMILES	MenB inh	AID504770	Polio RdRp inh	MbtI inh
S=c1nc(CCCCc2nc(=S)[nH][nH]2)[nH][nH]1	–	–	75.0	71.8
SCCCCOc1ccccc1Br	–	–	–	–
CC(=O)N1C(C(=O)O)Cc2c([nH]c3ccccc23)C1(C)C (stereo not given)	–	–	–	·
COC(=O)C1=C(C)NC(C)=C(C(=O)OC)C1c1ccccc1	·	–	·	·
Cc1ccc(C)n1-c1ccsc1C(=O)O	–	–	48	–
CCOc1ccc(NC(=S)NCCCn2ccnc2)cc1	–	–	–	–
O=C(c1ccccc1)c1ccc(C(=O)O)c(C(=O)O)c1	46.0	–	–	–
CCN1C(=O)C2CC(C)=C(C)CC2C1=O (stereo not given)	–	–	–	–
C/C(CC1(O)/C(=N/O)CCc2nonc21)=N\O (stereo not given)	–	–	–	–
Cc1cccc(NC(=O)CSc2nncc(=O)[nH]2)c1	–	–	–	58
CC(C)Cn1c(O)c(N=NC(=S)NC(C)C)c2ccccc21	–	–	–	–
CC1CCCCN1c1ccc(NC(=O)c2cccnc2)cc1 (stereo not given)	–	–	–	–
CNC(=O)CSc1nnc(-c2ccco2)n1CC1CCCO1 (stereo not given)	43	–	–	–
C=CCN1C(=O)/C(=C/c2ccco2)C(=O)NC1=S	–	–	–	86.3
CC(C)N1CSC(=S)N(C(C)C)C1	–	-4	64	–
Cn1cnc2c(=O)oc3ccc(S(=O)(=O)N4CCN(c5ccccc5)CC4)cc3c21	·	·	–	·
O=C(Cn1c(SCCOc2ccccc2)nc2ccccc21)N1CCOCC1	·	·	81.0	·
C=CCC(O)(CN)CC=C	32.2	–	–	–
CCC(C)n1c(=O)[nH][nH]c1=S (stereo not given)	–	–	–	51
CC1S/C(=N\N=C2\CCCc3ccccc32)NC1=O (stereo not given)	–	–	–	–
CCOC(=O)c1ccccc1NC(=S)N(C)Cc1ccccc1	–	–	–	–
CCOC(=O)c1nnn(-c2nonc2-n2cccc2)c1C	–	–	–	–
CCn1c(=O)c2sccc2n2c(CCCC(=O)N3CCN(c4ccc(OC)cc4)CC3)nnc12	·	·	49.0	·
CN1CCc2cc3c(c4c2C1Cc1ccccc1-4)OCO3 (stereo not given)	–	–	–	–
N#Cc1c(N)[n+]([O-])c2ccccc2[n+]1[O-]	–	-4.4	–	–
SMILES	MenB inh	AID504770	Polio RdRp inh	MbtI inh
O=S(=O)(Cc1ccc(F)cc1)c1cn(Cc2ccccc2Cl)c2ccccc12	–	–	–	–
Oc1ccc(Cl)cc1-c1csnn1	–	-2.15	–	–
Oc1ccc(Br)cc1C=Nc1cccc2nsnc12	–	–	–	–
O=C(Nc1ccccc1)c1cc(Cl)ccc1O	·	-2.65	–	–
N#Cc1cc2c(nc1SCC(=O)O)CCC2	–	-2.4	–	·
Nc1nc(CN2CCCCC2)cs1	38.5	–	–	–
NC(=S)N(c1ccccc1)c1ccccc1	32	–	–	–
O=c1[nH]nc(SCc2cccc3ccccc23)c(=O)[nH]1	–	–	–	51
Cc1ccc(/C=C/C(=O)NCC2CCN(C(=O)/C=C/c3ccc(C)o3)CC2)o1	–	–	–	88.9
COc1ccccc1CNC(=O)c1ccc(Nc2nc3ccccc3n3nnnc23)cc1	·	·	–	·
COc1ccc(/C=N/n2cn[nH]c2=S)cc1OC	–	–	–	–
CCn1cc(S(=O)(=O)c2cc(C)cc(C)c2)c(=O)c2cc(F)c(N3CCCC3)cc21	·	·	–	·
CC1=NN(c2cccc(C(=O)O)c2)C(=O)/C1=C/c1ccc(-c2cccc(Cl)c2C)o1	–	–	90.0	–
Cc1ccccc1NC(=O)c1sc(N)c(C(N)=O)c1C	–	–	–	87
COCC(=O)Nc1ccc2nc3n(c(=O)c2c1)CCCCC3	·	–	·	·
O=C(CC1OC(=O)c2ccccc21)c1ccccn1 (stereo not given)	·	–	·	·
S=C=NCCn1ccc2ccccc21	–	-3.8	–	93
S=c1[nH]nc(CNc2cccc(Cl)c2)o1	–	–	–	84
CCOC(=O)/C=C(\C)Sc1cc(=O)oc2ccccc12	–	–	84.0	–
FC(F)(F)c1ccc(NCc2cn3ccccc3n2)cc1	–	–	–	·
CCN(CC)CC(=O)N1CCCC1=O	43	–	–	–
S=c1[nH]nc(SCc2cccs2)s1	–	–	–	102
C=COC(=O)CSc1nc(C)cc(C)c1C#N	–	–	86.0	·
CC1=NN(c2ccccc2)C(=O)/C1=C1/C(=O)N(c2ccccc2)N=C1C	–	–	57.0	–
CC(=O)Oc1ccc(-c2ccc(C(=O)O)cc2)cc1Cl	·	–	–	85
SMILES	MenB inh	AID504770	Polio RdRp inh	MbtI inh
c1ccc(-c2cnc3nonc3n2)cc1	–	-2.95	–	·
N#Cc1c(-c2ccc3c(c2)OCO3)cc(-c2ccc(F)cc2)nc1N	–	–	–	–
O=C(O)Cn1c2ccccc2c2n[nH]c(=S)nc21	–	–	–	90
COc1ccc(C(=S)N2CCC(C)CC2)cc1	–	–	–	72
Cc1nc2cc(Cl)ccc2n1-c1ccccc1	–	–	–	·
Cc1nonc1NC(=O)Nc1cccnc1	–	-2	–	·
COc1ccc(C2C(C(=O)O)c3ccccc3C(=O)N2Cc2ccc(Cl)cc2)cc1 (stereo not given)	–	–	–	–
Cc1cc(/C=C(\C#N)C(=O)C(C)(C)C)c(C)n1C1CCCC1	–	–	–	–
COc1ccc(Cl)cc1NC1=NCC(C)S1 (stereo not given)	–	–	–	–
O=C(COc1ccccc1Br)Nn1c(=S)[nH]c2ccccc2c1=O	–	–	–	–
O=C1c2ccccc2C(=O)N1CCCc1nn2c(-c3cccnc3)nnc2s1	–	–	–	64
CC(C)c1ccc(C2C(C#N)=C(N)SC(N)=C2C#N)cc1	–	–	–	·
COC(=O)C(C)N(C#N)c1nc(C)cc(C)n1 (stereo not given)	·	–	·	–
CCCCNC(=O)C1CCN(Cc2ccccc2OCC)CC1	–	–	–	–
CC(=O)Nc1ccc(S(=O)(=O)c2ccc(N)cc2)cc1N	·	–	·	·
Cc1ccccc1Cn1c(CN2CCN(c3cc(Cl)ccc3C)CC2)nc2c1c(=O)[nH]c(=O)n2C	·	·	–	·
O=C(NCCn1cccc1)c1cccc2ccccc12	–	–	–	53
Cc1ccc(C2=N/C(=C\c3c(C)nn(-c4ccccc4)c3N3CCCC3)C(=O)O2)s1	–	–	28	–
CCCCCOc1ccc(NC(=O)Cn2c(-c3cncs3)nc3ccccc32)cc1	·	·	89	·
COc1ccccc1NC(=O)C1=C(C)Nc2c(C(=O)Nc3cccc(C)c3)cnn2C1c1ccccc1C (stereo not given)	·	·	–	·
Cc1ccc(S(=O)(=O)N2CCCN(C)CC2)cc1	·	-3.9	–	–
c1ccn2cc(CSC3=NCCS3)nc2c1	·	–	·	·
Nn1c(Cc2ccccc2F)nnc1SCC(=O)NCC(F)(F)F	–	–	–	–
COc1ccc(Cl)cc1NC(=O)NCc1noc2ccccc12	·	·	–	·
CC(OC(=O)c1cccn1C)C(=O)Nc1ccc(Cl)cc1 (stereo not given)	–	–	–	–
SMILES	MenB inh	AID504770	Polio RdRp inh	MbtI inh
O=C(Cc1nc2ccccc2[nH]1)c1cccs1	·	–	22	–
O=C(c1ccccc1)c1ccc(N2CCCC2)cc1	–	–	–	–
O=C(Sc1ccc(Cl)cc1)c1cnn(-c2ccccc2)c1C(F)(F)F	–	–	–	54
O=C1NCCC/C1=N/Nc1ccccc1	–	–	–	–
O=C(O)c1ccc(C(=O)O)c(C(=O)c2ccccc2)c1	·	–	·	·
O=[N+]([O-])c1ccc(S(=O)(=O)N2CCn3cccc3C2c2ccc(Br)cc2)cc1 (stereo not given)	·	·	–	·

Screening results from PubChem.
